VP16 counter: counter-screen for ROR gamma inhibitors: Gal4-VP16 reporter; 310,000 compounds, 3.5% hits; AID 2546; Potency, µM (series often up to 53.6 µM), for inactives: top-dose activity, negative = inhibition, actives largely listed as inhibitors; Drosophila S2 Gal4-VP16 UAS-luciferase, luminescence, 20 h;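 further: Gal4-VP16 expression switched on by copper sulfate through the metallothionein promoter; on the % scale 0 is the no-effect control and ±100 the full control effect; nearly all actives have a fitted effect of over 50% in size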
GLP1R ag: agonists of human GLP-1 receptor; P43220; HEK293 GLP-1R CRE-luciferase, luminescence, 4-6 h; cells express a hypersensitive GLP-1R form; Potency, µM (highest dose often 45.6 µM), for the others: top-dose activation, most hits filed as activators; 380,000 compounds, 0.007% hits; AID 624172; further: % of control where 0% means no effect
Target sequence (P43220 whole entry, looked up): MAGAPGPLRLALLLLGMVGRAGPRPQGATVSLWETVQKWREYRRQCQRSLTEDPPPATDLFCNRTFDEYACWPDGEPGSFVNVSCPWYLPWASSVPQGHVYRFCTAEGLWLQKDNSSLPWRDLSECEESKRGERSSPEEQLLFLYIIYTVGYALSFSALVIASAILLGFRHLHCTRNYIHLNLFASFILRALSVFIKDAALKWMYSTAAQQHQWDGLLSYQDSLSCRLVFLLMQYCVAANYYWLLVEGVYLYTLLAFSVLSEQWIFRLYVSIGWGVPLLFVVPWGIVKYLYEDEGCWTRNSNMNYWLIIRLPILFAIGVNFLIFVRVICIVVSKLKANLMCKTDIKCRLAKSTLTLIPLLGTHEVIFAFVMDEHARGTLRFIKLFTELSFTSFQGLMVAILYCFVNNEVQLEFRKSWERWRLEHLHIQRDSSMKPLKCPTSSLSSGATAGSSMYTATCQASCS
RORgamma inh: inhibitors of mouse ROR gamma transcriptional activity; Potency, µM (series often up to 53.6 µM), for the others: at the highest dose activity change, negative = inhibition, actives largely listed as inhibitors; 310,000 compounds, 5.4% hits; P51450; AID 2551; Drosophila S2 Gal4-RORgamma UAS-luciferase reporter, 20 h; further: on the % scale 0 is the no-effect control and ±100 the full control effect; nearly all actives have a fitted effect of over 60% in size
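Drosophila Schneider cells stably carrying a metallothionein-driven Gal4 DBD–ROR gamma fusion and a UAS-Photinus luciferase reporter were exposed to compound for 1 hr, then induced with copper sulfate (700 uM final) for 20 hr at ambient temperature before luminescence reading.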
GLP-1R inv ag: inverse agonists of human GLP-1 receptor; HEK293 GLP-1R CRE-luciferase, luminescence, 24 h; GLP-1R form is constitutively active; Potency, µM (doses to about 38.3 µM), without a hit: at the highest dose activity change, negative = inhibition, most hits filed as inhibitors; AID 624417; P43220; 410,000 compounds, 1.6% hits; further: on the % scale 0 is the no-effect control and ±100 the full control effect; nearly all actives have a fitted effect of over 55% in size
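GLP-1R inverse agonism mode: basal reporter luminescence in engineered HEK293 cells measured after one day of compound exposure at 37 deg C, with a 12 min room-temperature detection step.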
HEK293 tox: cytotoxic in the GLP-1 receptor inverse agonist counter-screen; HEK293 cAMP-luciferase reporter cells, luminescence, 24 h; 410,000 compounds, 0.13% hits; AID 624418; Potency, µM (highest dose often 38.3 µM), for the others: top-dose activity change, negative = inhibition, actives largely listed as inhibitors;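 further: loss of luciferase light is scored as toxicity; on the % scale 0 is the no-effect control and ±100 the full control effect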
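1536-well qHTS counterscreen of the MLSMR; 200 cells/uL, 12 h pre-incubation, 23 nL cpd, 24 h at 37 deg C 5% CO2, luciferase detection reagent, 12 min RT, luminescence. Inhibition = undesired.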
* hit, by the source's call; u = inconclusive; x = no result shown; [ ] = dose if it differs, or a comment. Shown are actives, neighbours in structure and some others; about 5.9% of the full set was active somewhere. The call rests on the fitted dose curve; in most records, active means well fitted curve in the direction sought with a large enough effect; inconclusive means small, poorly fitted or top-dose-only effect, or another doubt; inactive means no such curve, though single readings can be large; an effect the other way counts as inactive or inconclusive. Potency means the concentration at half of the fitted maximal effect.

SMILES | VP16 counter | GLP1R ag | RORgamma inh | GLP-1R inv ag | HEK293 tox
COc1cccc(-c2cnc(NCc3ccccc3Cl)n2C)c1 | x | 0.6% | x | u | u
CCCNc1ncnc2c1c(-c1ccccc1)cn2-c1ccccc1 | x | x | x | 10µM* | -3.6%
CCNc1nc(NCC)nc(N/N=C/c2ccc(O)c(O)c2)n1 | -20.1% | -1.0% | u | 24.5% | -18.7%
Cc1ccc2nc(SCC3CCCCO3)[nH]c2c1 (centres undefined) | 6.31µM* | 2.1% | 5.62µM* | 3.55µM* | 7.1%
Cc1c(C(=O)N/N=C/c2cccs2)nnn1-c1nonc1N | u | 5.4% | 11.2µM* | -0.6% | 4.0%
O=C(OCc1nc2scc(-c3ccccc3)c2c(=O)[nH]1)c1cc(Cl)ccc1[N+](=O)[O-] | u | -6.3% | 11.2µM* | 20.9% | -1.4%
CCCCC/C=C\C/C=C\C/C=C\C/C=C\CCCCCC(=O)NCCCC(=O)O | -4.9% | x | 10.2% | x | x
O=C(NNc1ncc(C(F)(F)F)cc1Cl)c1c(Cl)cccc1Cl | 2.82µM* | -1.1% | 0.891µM* | u | u
CCCCC(=O)Nc1ccc(C(=O)N(CC)c2ccccc2C)cc1 | -1.1% | 4.1% | 2.24µM* | u | 2.3%
Cc1[nH]c(=O)[nH]c(=O)c1/C=N/NC(=O)[C@@H](NC(=O)OC(C)(C)C)C(C)C | -5.7% | -3.6% | -18.0% | 19.3% | 70.8%
COc1ccc(-n2ncc3c2ncn2nc(-c4ccc(OC)c(OC)c4)nc32)cc1 | x | x | x | 6.0% | 4.2%
COc1cc(CCNC(C)=O)c(C(=O)/C=C/c2cccc(OC)c2OC)cc1OC | 24.4% | x | u | x | x
O=C(O)c1ccc(/C=N/NC(=S)NC2CCCCC2)cc1 | 9.6% | 5.9% | -23.0% | 31.6% | 1.4%
O=C(/C=C/Nc1ccc(Br)cc1F)c1ccccc1 | 5.62µM* | -32.4% | 3.98µM* | u | -9.3%
Cc1cccc(-n2ncc(C(=O)N3CCN(C4CCCCC4)CC3)c2C2CCN(C(=O)OC(C)(C)C)CC2)c1 | x | x | x | -4.9% | -6.3%
CCn1c(-c2ccc3[nH]c(C)c(C)c3c2)n[nH]c1=S | 12.6µM* | 11.5% | 11.2µM* | 10.6% | -19.6%
Cc1nnsc1C(=O)NNS(=O)(=O)c1cc(C(F)(F)F)cc(C(F)(F)F)c1 | 19.2% | -0.8% | 11.2µM* | 8.5% | -13.2%
CCCCNC(=S)N(C)/N=C/c1ccc(OCC(=O)Nc2c(C)cc(C)cc2C)c(OC)c1 | 3.1% | -8.7% | -1.4%[10 µM] | -27.1% | 2.0%
COc1ccccc1NC(=O)CC(=O)c1ccccc1 | 5.5% | 4.3% | 33.8% | 7.2% | -2.5%
CCOc1ccc(NC(=O)c2ccc(NC(=O)CCS(=O)(=O)c3cccs3)cc2)cc1 | x | x | x | 7.9% | -16.7%
CNC(=O)NC(=S)NC(=O)c1ccccc1Cl | 17.7% | 6.6% | u | 22.7% | 10.3%
S=C(Nc1cccnc1)NC1CCCCCCC1 | 22.4µM* | 7.4% | u | u | -4.3%
CCOC(=O)c1cc(-c2ccccc2)n(CCCC(=O)Nc2cccc(C)c2C)c1C | x | x | x | 2.3% | -24.8%
CN(C)CCNc1ncnc2c1cnn2-c1ccc(Cl)cc1 | u | -14.3% | u | 3.16µM* | u
Cc1ccc(C(C)C)cc1S(=O)(=O)NCc1cccnc1 | 17.8µM* | -5.2% | u | 1.7% | 1.8%
SMILES | VP16 counter | GLP1R ag | RORgamma inh | GLP-1R inv ag | HEK293 tox
Cc1cc(NC(=O)c2ccc(C)c([N+](=O)[O-])c2)no1 | -11.0% | 2.0% | 6.31µM* | 29.0% | 19.6%
Cc1cccc(C2=N[C@@H](CC(C)C)CO2)c1 | -11.9%[96.6 µM] | x | u | x | x
O=C(NNc1c2ccccc2nc2ccccc12)c1ccccc1Cl | -12.7% | 1.9% | -21.3% | 14.2% | -10.6%
Cc1ccc2nc(N/N=C/c3ccccc3F)nc(-c3ccccc3)c2c1 | 11.2µM* | 2.6% | u | 13.2% | -8.0%
C=CCN=c1scc(-c2ccc3c(c2)NC(=O)CO3)n1/N=C(\C)c1ccccn1 | u | 6.1% | 11.2µM* | -30.0% | u
O=C(OC1Cc2c(O)cc(O)cc2OC1c1cc(O)c(O)c(O)c1-c1c(C2Oc3cc(O)cc(O)c3CC2OC(=O)c2cc(O)c(O)c(O)c2)cc(O)c(O)c1O)c1cc(O)c(O)c(O)c1 (centres undefined) | -3.7% | x | -14.3% | x | x
CCN(CC)CC(=O)Nc1sc(C)cc1C(=O)c1ccc(C)cc1 | 6.31µM* | 2.4% | 3.16µM* | 10µM* | -1.4%
C[C@@H](/C=C/c1ccc2ccccc2c1)C1COC(=O)C[C@H]1O (some centres undefined) | -25.8% | x | -14.6% | x | x
COc1ccc(NC(=O)CN(C)C(=O)C(C)Sc2ccccc2)cc1 (centres undefined) | u | -0.8% | -0.9% | 7.5% | -3.1%
Cc1ccc(S(=O)(=O)/N=C2\C(=O)c3ccccc3C([O-])=C2n2cc[n+](CCC(C)C)c2)cc1 | u | -8.5% | 8.91µM* | 0.0% | -25.0%
O=C(Nc1ccc2ncccc2c1)c1cccc(Br)c1 | 10.6% | 0.8% | 24.8% | 14.6% | 1.3%
CCOC(=O)c1csc(NC(=O)CCSc2ccccc2)n1 | -5.3% | 7.6% | 28.2% | -38.2% | 10.3%
O=C(Nc1ccccc1-c1ccccc1)c1ccccc1 | -13.9% | 5.4% | 6.0% | u | 0.1%
CCOc1ccc(C(=O)N/N=C/c2cc([N+](=O)[O-])cs2)cc1 | -17.0% | -5.1% | 4.5% | -1.7% | 0.9%
COC(=O)C1=C(C)N(Cc2ccccc2)C(=S)N[C@H]1c1ccc(Br)cc1 | 12.6µM* | 1.4% | 3.55µM* | u | u
C/C(Cl)=C/CCl | -4.2% | x | 7.8% | x | x
Cc1ccc(NC(=S)NC2CCN(Cc3ccccc3)CC2)cc1C | u | 6.3% | 11.2µM* | u | -30.3%
CSCC[C@H](N)C(=O)N[C@@H](CCC(=O)O)C(=O)N[C@H](C(=O)NCC(=O)N[C@@H](Cc1c[nH]c2ccccc12)C(=O)N[C@@H](Cc1ccc(O)cc1)C(=O)N[C@@H](CCCNC(=N)N)C(=O)N[C@@H](CO)C(=O)N1CCC[C@H]1C(=O)N[C@@H](Cc1ccccc1)C(=O)N[C@@H](CO)C(=O)N[C@@H](CCCNC(=N)N)C(=O)N[C@H](C(=O)N[C@H](C(=O)N[C@@H](Cc1cnc[nH]1)C(=O)N[C@@H](CC(C)C)C(=O)N[C@@H](Cc1ccc(O)cc1)C(=O)N[C@@H](CCCNC(=N)N)C(=O)N[C@@H](CC(N)=O)C(=O)NCC(=O)N[C@@H](CCCCN)C(=O)O)C(C)C)C(C)C)C(C)C | -6.6% | x | 0.9% | x | x
CC1CCCN(c2ncnc3c2cnn3-c2ccc(F)cc2)C1 (centres undefined) | x | x | x | 8.91µM* | -4.1%
CC[C@H](C(=O)[C@H](C)[C@H](O)[C@H](C)CCc1ccc(C)c(O)c1C(=O)O)[C@H]1O[C@](CC)([C@@H]2CC[C@@](O)(CC)[C@H](C)O2)C[C@H]1C | 6.31µM* | x | u | x | x
COCCCNC(=S)NCCc1ccc(F)cc1 | u | 14.1% | 10µM* | u | u
NNC(=S)NCc1cccnc1 | u | -3.0% | 8.91µM* | -10.8% | u

Assay outcomes from PubChem BioAssay.
